From PubChem BioAssay (NCI)
This is part of a sample that, as a whole, favours compounds with a hit. Of some 83,000 tested, about 20% had one in any assay.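 A percent growth of 40 corresponds to 60% growth inhibition; 0 means no net growth; -100 means all cells died. Active threshold: below 10.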 Unmarked numbers belong to inactive results. Activity calls are given as the source filed them.

What was measured:
Assay in all cases: NCI-60 one-dose screen, 48 h (100 = growth as untreated, 0 = no growth, -100 = all killed)
Conditions in all cases: 10 µM
RPMI-8226 leukemia = tested on: RPMI-8226 leukemia
OVCAR-8 ovarian = tested on: OVCAR-8 ovarian
OVCAR-5 ovarian = tested on: OVCAR-5 ovarian
OVCAR-4 ovarian = tested on: OVCAR-4 ovarian
IGROV1 ovarian = tested on: IGROV1 ovarian
OVCAR-3 ovarian = tested on: OVCAR-3 ovarian
HS 578T breast = tested on: HS 578T breast
NCI/ADR-RES ovarian = tested on: NCI/ADR-RES ovarian
SK-OV-3 ovarian = tested on: SK-OV-3 ovarian

Row | SMILES | growth (RPMI-8226 leukemia) | growth (OVCAR-8 ovarian) | growth (OVCAR-5 ovarian) | growth (OVCAR-4 ovarian) | growth (IGROV1 ovarian) | growth (OVCAR-3 ovarian) | growth (HS 578T breast) | growth (NCI/ADR-RES ovarian) | growth (SK-OV-3 ovarian)
1 | C=C1CC[C@H](C(=C)C)[C@H]2C=C(C)C(=O)C3=C(C(=O)[C@@](C)(O)C3)[C@H]12 | -22.5% (active) | -96.5% (active) | -87.2% (active) | -81.8% (active) | -61.4% (active) | -41.7% (active) | -13.1% (active) | -31.1% (active) | 
2 | O=C(c1ccc(Cl)cc1)C1[C@H](c2ccc(Br)cc2)[C@@H](c2ccccc2)NC12C(=O)Nc1ccc(Br)cc12 (stereo not given in full) | -6.16% (active) | -56.7% (active) |  | -0.87% (active) | -78.3% (active) | -89.7% (active) | -16.6% (active) | -85.6% (active) | 2.89% (active)
3 | COc1cccc(/C=N/NC(=O)c2ccc3nc(-c4ccc(Cl)cc4)[nH]c3c2)c1O | -50.5% (active) | -84.6% (active) |  | -36.3% (active) | -77.2% (active) | -87.4% (active) |  | 50.7% | -84.6% (active)
4 | CCOC(=O)C1=C(N)N(c2ccc(Cl)cc2)C2=C(C(=O)CC(C)(C)C2)C1c1ccc(N2CCOCC2)cc1 (stereo not given) | 99.9% | 100% | 106% | 105% | 98% | 102% | 109% | 97.4% | 
5 | COc1cc(/C=C/C(=O)c2ccc(NC(=O)CSc3nnc(-c4c[nH]c5ccccc45)n3-c3ccccc3)cc2)cc(OC)c1OC | 6.57% (active) | 50.1% | 108% | 93% | 48.8% | 66% | 93.2% | 96.1% | 
6 | COc1ccc([C@H]2C(C(=O)c3ccc(Cl)cc3)C3(N[C@@H]2c2ccccc2)C(=O)Nc2ccc(Cl)cc23)cc1 (stereo not given in full) | -11% (active) | 15.3% | -23.4% (active) | 20.4% | -1.76% (active) | -10.8% (active) | -10.1% (active) | -47.1% (active) | 
7 | CONC[C@]1(C)C=C2C(=O)[C@](C)(O)C3(CC3)C(C)=C2[C@H]1O | 54.3% | -6.95% (active) | -44.2% (active) | -17.4% (active) | -15.4% (active) | -20.4% (active) | -12.4% (active) | -58.3% (active) | 
8 | COc1ccc2nc(Cl)c(-c3cc(-c4ccccc4)nc(=O)[nH]3)cc2c1 | -14.7% (active) | 11.3% |  | 85.3% | 78.2% | 16.6% | 77.3% | 6.75% (active) | 108%
9 | CC1(C)CC[C@]2(C(=O)NCCCNCCCCNCCCN)CC[C@]3(C)C(=CC[C@@H]4[C@@]5(C)Cc6c([nH]c7ccccc67)C(C)(C)[C@@H]5CC[C@]43C)[C@H]2C1 | 68.3% | 98.6% | 91.1% | 102% | 77.3% | 118% | 93.6% | 93.2% | 
10 | OCCCNc1oc(-c2ccccc2)nc1[P+](c1ccccc1)(c1ccccc1)c1ccccc1 | 4.55% (active) | 8.02% (active) |  | 16.6% | -19.4% (active) |  | -13.3% (active) | 95% | -4.9% (active)
11 | CCCS(=O)(=O)c1oc(-c2ccc(F)cc2)nc1S(=O)(=O)c1ccc(F)cc1 | -46.6% (active) | -69.3% (active) |  | -90.7% (active) | 74.9% | -96% (active) | 56.8% | -52.2% (active) | 83.3%
12 | CC1(c2ccccc2)NC(=O)N(CC(=O)Nc2ccc(C(=O)/C=C/c3ccc(Cl)cc3)cc2)C1=O (stereo not given) |  | 17.7% | 34.5% | 24.8% | -19.8% (active) | -69.9% (active) | 48.9% | 48.9% | 66%
13 | O=C1NC(=NC23CC4CC(CC(C4)C2)C3)N/C1=C\c1ccc2ncccc2n1 | -23.3% (active) | 2.33% (active) | -40.4% (active) | -24.7% (active) | -6.63% (active) | -22.3% (active) |  | -21% (active) | 
14 | COc1ccc(/C=N/N=C(\C)c2ccc3c(c2)Nc2ccccc2S3)cc1O | 28.3% | 62.8% |  | 41.7% | 70.1% | 72.8% | 73.7% | 34.8% | 87.3%
15 | Cc1ccc(C(C)C)cc1NC(=O)c1ccccc1O | 3.01% (active) | 59.1% |  | 24.6% | 54.3% | 29.9% | 43% | 29.1% | 44.5%
16 | CC(=O)c1ccc(NC(=O)NCn2c(=O)[nH]c3ccccc3c2=O)cc1 | 87.8% | 101% |  | 107% | 104% | 131% | 97.3% | 107% | 94.9%
17 | Cc1ccc(-c2nc3ccc(C(=O)N=Nc4c(O)[nH]c5ccc(Br)cc45)cc3[nH]2)cc1 | 49.6% | 39.9% |  | 45.7% | 87.4% | 49.4% | 94.1% | 99.7% | 96.1%
18 | COc1ccc(-c2ccc(/C=N/NC(=O)c3[nH]c4ccc(Br)cc4c3-c3ccccc3)s2)cc1 | 57.7% | 51.9% | 12.8% | 79.6% | 110% | 97.5% | 54% | 59.9% | 
19 | CCN1CCN(c2ccc(NC(=O)Nc3ccc4c(c3F)CCN4c3ccnc(C(=O)NC)c3)cc2C(F)(F)F)CC1 | -40.2% (active) | -75.4% (active) |  | -89.6% (active) | 113% | -85.6% (active) | 68.3% | -67.6% (active) | 103%
20 | Cc1noc2c(Cc3ccccc3)nn(CC(=O)N/N=C/c3ccc(F)cc3)c(=O)c12 | 83.7% | 33.1% |  | 5.18% (active) | 70.4% | 44.6% | -1.33% (active) | 60.7% | 28.9%

Row | SMILES | growth (RPMI-8226 leukemia) | growth (OVCAR-8 ovarian) | growth (OVCAR-5 ovarian) | growth (OVCAR-4 ovarian) | growth (IGROV1 ovarian) | growth (OVCAR-3 ovarian) | growth (HS 578T breast) | growth (NCI/ADR-RES ovarian) | growth (SK-OV-3 ovarian)
21 | C#Cc1ccc(S(=O)(=O)Nc2cccc(-c3csc(NC(C)=O)n3)c2)cc1 | 42.1% | 85.5% |  | 59.7% | 49.5% |  | 83.6% | 70.8% | 88.9%
22 | O=C1NC(=NC23CC4CC(CC(C4)C2)C3)N/C1=C\c1ccc2ncsc2c1 | -14.7% (active) | 10.5% | -7.67% (active) | 8.44% (active) | 4.69% (active) | -6.21% (active) | -0.802% (active) | -10.5% (active) | 
23 | Cc1ccc(C(C)C)cc1NC(=O)c1ccccc1N(C)C | 72.6% | 101% | 86.6% | 90% | 88.6% | 103% | 110% | 74.6% | 
24 | COc1cccc(-c2ccc(/C=N/NC(=O)c3[nH]c4ccc(Br)cc4c3-c3ccccc3)o2)c1 | 1.18% (active) | -16% (active) | 12.3% | 37.3% | 32.6% | 8.31% (active) | -1.37% (active) | -35% (active) | 
25 | O=C(c1ccc(O)cc1)C1[C@H](c2ccccc2Br)[C@@H](c2ccccc2)NC12C(=O)Nc1ccc(Cl)cc12 (stereo not given in full) | 4.84% (active) | 4.97% (active) |  | 17% | 7.88% (active) | -46.2% (active) | 5.54% (active) | 11.2% | 29.6%
26 | O=C(Nc1ccc(I)cc1F)c1cc(-c2ccc(F)cc2F)ccc1O | -18.1% (active) | 8.5% (active) |  | 17.2% | 22.7% | -1.28% (active) | 2.66% (active) | -8.34% (active) | -10.6% (active)
27 | COC(=O)c1c(C(=O)OC)c2n(c1C)[C@@H]([C@@H](C)[C@H]1CC[C@H]3[C@@H]4CCC5=CC(=O)CC[C@]5(C)[C@H]4CC[C@]13C)SC2 | -11.5% (active) | 26.7% | 54.2% | 38.5% | 75.9% | 51.4% | 56.6% | 7.08% (active) | 
28 | Brc1ccc(/C=C/c2n(Cc3ccc4ccccc4c3)c3ccccc3[n+]2Cc2ccc3ccccc3c2)cc1 | -56.8% (active) | -64% (active) |  | -85.9% (active) | -68.4% (active) |  |  | 78.7% | -3.34% (active)
29 | CC1=C(C(=O)OC(C)C)C(c2ccc(O)cc2)NC(=S)N1 (stereo not given) | 95.7% | 130% |  | 115% | 110% | 105% | 103% | 97.5% | 107%
30 | CC(=O)Nc1nc(-c2ccc(N3CCN(C)CC3)c(NS(=O)(=O)c3cccc4c(N(C)C)cccc34)c2)cs1 | 6.29% (active) | 76.7% |  | 68.8% | 84.8% | 78.9% | 41% | 94.8% | 63.9%
31 | COc1cccc(C(N)=Nc2ccc(OCCCCCCn3cncn3)cc2)c1 | 16% |  | 28.2% | 60.7% | 31.4% | 16.2% | 26.4% | 13.5% | 29.6%
32 | O=C(c1ccc(Cl)cc1)C1[C@H](c2ccccc2Br)[C@@H](c2ccccc2)NC12C(=O)Nc1ccc(Br)cc12 (stereo not given in full) | 7% (active) | 13.7% |  | 23.2% | 21.2% | -8.88% (active) | 12% | -67% (active) | 36.2%
33 | CS(=O)(=O)Nc1ccc(-c2ccc3c(c2)ncn3-c2ccc(NC(=O)Nc3ccc(Br)cc3)cc2)cc1 | -24% (active) | 17.1% |  | 18.1% | 26.7% | 5.29% (active) | 0.433% (active) | 59.8% | 1.06% (active)
34 | NC(=Nc1ccc(OCCCCCCCCn2ccnn2)cc1)c1ccccc1 |  |  | 24.9% | 57.1% | 28.9% | 25.3% | 40.7% |  | 
35 | COc1ccc(N(C)c2cc(C#N)nc3ccccc23)cc1/C=C/C(=O)NO | 5.81% (active) | -37.9% (active) |  | 7.41% (active) | -57.4% (active) | -43.4% (active) | -18.2% (active) | -41.9% (active) | -22.7% (active)
36 | S=c1nc(-c2ccccc2)cc(-c2cc3ccccc3nc2Cl)[nH]1 | 76.3% | 76.1% | 110% | 91.7% | 82.8% | 76.7% | 57.6% | 49.1% | 
37 | Cc1cccc2cc(-c3cc(-c4ccccc4)nc(=S)[nH]3)c(Cl)nc12 | 81% | 85.4% | 108% | 99.5% | 93.1% | 107% | 59.4% | 56.6% | 
38 | N#Cc1c(-c2ccc(F)cc2)nc(SCc2ccc(F)cc2)nc1N1CCOCC1 | 92.7% | 54.8% | 83.1% | 60.5% | 90.9% | 75.2% | 25.7% | 63.5% | 
39 | CCCCCCCCCCCCCCCCCCCC(=O)NCCc1c[nH]c2ccc(OC(=O)NOCCOCCOCCOCCOCCOCCOCCOCCOCCOCCOCCOCCOCCOCCOCCOCCOCCOCCOCCOCCOCCOCCOC)cc12 | -29.5% (active) | 7.17% (active) |  | 29.8% | 18.9% | 11.8% | -18.9% (active) | 89.3% | -10.1% (active)
40 | O=C1Nc2ccc(Cl)cc2/C1=C/c1cccc(OCc2ccccn2)c1 | -45.3% (active) | -42.6% (active) |  | 4.17% (active) | 0.125% (active) | -35.8% (active) |  | -23.8% (active) | 4.02% (active)
